ATXN viability: reduces viability in counter-screen for ATXN expression inhibitors; S2 cells (HEK-293 line with an ATXN2-luciferase reporter) viability, CellTiter-Fluor protease fluorescence, 24 h; Potency, µM (series often up to 56.7 µM), actives largely listed as cytotoxic; 0.49% of 400,000 active; AID 651635; also: nearly all actives have a fitted effect of over 40% in size
ATXN2 expr inh: inhibitors of ATXN2 expression; HEK-293 ATXN2-luciferase reporter, luminescence, 24 h; Potency, µM (highest dose often 57 µM), without a hit: at the top dose activity change, negative = inhibition, most hits filed as inhibitors; 0.72% of 360,000 active; also: % is scaled to controls: 0 for no effect and ±100 for the full control effect; nearly all actives have a fitted effect of over 55% in size
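qHTS (up to 57 uM final) was run with 24 h compound exposure of reporter cells at 37 °C. Each well was multiplexed: SteadyGlo luminescence measured ATXN2-luciferase expression after a fluorogenic Gly-Phe-AFC viability readout (25 uM final).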
HepG2 tox-1: HepG2 cytotoxicity, counter-screen for TGF-b inhibitors. Potency, µM (doses to about 46.1 µM), inactives show at the top dose activity change, negative = cytotoxicity, hits mostly cytotoxic. HepG2 CAGA-GFP viability, ATP luminescence, 18 h. 0.76% of 410,000 active
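CellTiter-Glo luminescence gave cytotoxicity after 18 hours at 37 degrees C. The cells were HepG2 CAGA-GFP in 1% FBS DMEM, stimulated with 500 pg/mL TGF-beta after compound addition. %Activity was normalised to no-cell wells (complete cell-killing) and DMSO (no toxicity), and curves were fitted and classified.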
TGFb inhibitor: TGF-b pathway inhibition. HepG2 CAGA-GFP TGF-b/SMAD3 reporter, GFP fluorescence, 18 h; TGF-beta stimulated, 500 pg/mL final. Potency, µM (highest dose often 46.1 µM), for the others: at the top dose activity, negative = inhibition, hits mostly inhibitors. 1.2% of 410,000 active. AID 588855; also: % is scaled to controls: 0 for no effect and ±100 for the full control effect; nearly all actives have a fitted effect of over 65% in size
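Inhibition was scored as loss of TGF-beta-induced (500 pg/mL final, 18 hours, 37 degrees C) GFP in HEPG2 cells carrying a CAGA-GFP reporter, in DMEM with 1% FBS. Well GFP was summed per cell; Activity was normalised to unstimulated and stimulated DMSO wells, then concentration-response fitting.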
HTT cytoprotect: Huntington cell model cytoprotection by ATP luminescence. Potency, µM (doses to about 56.4 µM), without a hit: cytoprotection (ATP increase), most hits filed as activators. 0.14% of 230,000 active. PC12 HTT-Q103 induced, cytoprotection, ATP luminescence, 40 h; also: % of control where 0% means no effect; nearly all actives have a fitted effect of over 45% in size
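PC12 cells with ecdysone-inducible HTT exon 1 Q103-GFP, induced with 100 nM tebufenozide and co-treated with library compounds in a dose series (1536-well, 1500 cells/well). Cytoprotection read as ATP content by ATPlite luminescence.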
HTT aggregate: reduces HttQ103-GFP aggregates in PC12 cells; PC12 HttQ103-GFP aggregates, Acumen cytometry, 40 h; Potency, µM (titrated, usually from 46.1 µM), for the others: at the highest dose activity change, negative = inhibition, usual class: inhibitors; 1.1% of 220,000 active; also: % is scaled to controls: 0 for no effect and ±100 for the full control effect; nearly all actives have a fitted effect of over 60% in size
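Read-out: GFP aggregate count by laser scanning cytometer (488 nm excitation, 500-530 nm emission, 1–25 µm objects >6 SD above background). Cells: PC12, inducible HTTex1-Q103-GFP, 100 nM tebufenozide; compounds titrated.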
TGFb confirm: TGF-b pathway inhibition, cherry-pick retest | Potency, µM (highest dose often 46.1 µM), for inactives: at the top dose activity, negative = inhibition, most hits filed as inhibitors | AID 720534 | HepG2 CAGA-GFP TGF-b reporter, GFP fluorescence, 18 h; cells stimulated with TGF-beta, 500 pg/mL | 63% of 1,600 active | shares compounds with TGFb inhibitor; also: % is scaled to controls: 0 for no effect and ±100 for the full control effect; nearly all actives have a fitted effect of over 65% in size
HepG2 tox-2: counter-screen for TGF-b inhibitors: cytotoxicity in HepG2 cells; shares compounds with TGFb inhibitor; HepG2 CAGA-GFP viability, ATP luminescence, 18 h; cells stimulated with TGF-beta, 500 pg/mL; Potency, µM (top dose mostly 46.1 µM), for inactives: top-dose activity, negative = cytotoxicity, usual class: inhibitors; 27% of 1,600 active; AID 720535; also: % is scaled to controls: 0 for no effect and ±100 for the full control effect; nearly all actives have a fitted effect of over 70% in size
CCL64 TGFb inh: TGF-b inhibition, CCL64 orthogonal assay. Potency, µM (doses to about 46.1 µM), without a hit: at the top dose activity, negative = inhibition, hits mostly inhibitors. shares compounds with TGFb inhibitor. 41% of 1,600 active. CCL64 CAGA-GFP reporter, TGF-b stimulated, GFP fluorescence, 18 h; also: nearly all actives have a fitted effect of over 65% in size
COP TGFb inh: blocks TGF-b signaling in HepG2 COP reporter; HepG2 COP-GFP TGF-b reporter, GFP fluorescence, 18 h; cells stimulated by added recombinant TGF-beta; Potency, µM (highest dose often 46.1 µM), without a hit: top-dose activity, negative = inhibition, hits mostly inhibitors; shares compounds with TGFb inhibitor; 3% of 1,600 active; also: nearly all actives have a fitted effect of over 70% in size
Numbers without * were called inactive; [ ] = dose if it differs, or a comment. Most compounds without a hit are left out; they make up all but 2.8% or so of the library. Calls follow the shape of the dose curve; as a rule, active = well fitted curve in the direction sought with a large enough effect; inconclusive = small, poorly fitted or top-dose-only effect, or another doubt; inactive = no such curve, though single readings can be large; an effect the other way counts as inactive or inconclusive. Potency is read from the fitted curve at half-maximal effect.

Results for Cc1c(C(=O)Oc2cccc3cccnc23)cccc1[N+](=O)[O-] ?
ATXN viability: inactive; ATXN2 expr inh: -26%; HepG2 tox-1: -42%; TGFb inhibitor: inconclusive; HTT cytoprotect: -24%; HTT aggregate: -29%; TGFb confirm: -10%; HepG2 tox-2: 0%; CCL64 TGFb inh: inconclusive; COP TGFb inh: -12%

Results for CCC=CC[C@H]1C(=O)CC[C@@H]1CC(=O)OC ?
ATXN2 expr inh: -1%

What do the screens show for `C[C@]12c3[nH]c4ccc(Cl)cc4c3CCN1C(=O)[C@@H](CC(=O)NCCC1=CCCCC1)C[C@@H]2C(=O)N1CCOCC1`?
ATXN viability: inconclusive; ATXN2 expr inh: inconclusive; HepG2 tox-1: -26%; TGFb inhibitor: inconclusive; TGFb confirm: 16µM*; HepG2 tox-2: -9%; CCL64 TGFb inh: inconclusive; COP TGFb inh: 2%

What do the screens show for `C=CCn1c(COc2ccccc2F)nnc1SCC(=O)Nc1cc2oc3ccccc3c2cc1OC`?
ATXN viability: inactive; ATXN2 expr inh: -15%; HepG2 tox-1: -9%; TGFb inhibitor: inconclusive; HTT cytoprotect: -36%; HTT aggregate: inconclusive; TGFb confirm: inconclusive; HepG2 tox-2: -26%; CCL64 TGFb inh: inconclusive; COP TGFb inh: 15%

Results for O=C(NCc1ccccc1)C1=C[C@H](c2ccc(C(F)(F)F)cc2)C[C@H](OCc2ccc(CO)cc2)O1 ?
ATXN viability: inconclusive; ATXN2 expr inh: -15%; HepG2 tox-1: -28%; TGFb inhibitor: inconclusive; HTT cytoprotect: 10%[10 µM]; HTT aggregate: 4%[9.22 µM]; TGFb confirm: inconclusive; HepG2 tox-2: -14%; CCL64 TGFb inh: inconclusive; COP TGFb inh: 8%

How did Cc1ccc(C(=O)CSc2cc(C)nc(SCC(=O)c3ccccc3)n2)cc1 do in these assays?
ATXN viability: inconclusive; ATXN2 expr inh: -12%; HepG2 tox-1: -10%; TGFb inhibitor: inconclusive; HTT cytoprotect: 15%; HTT aggregate: -7%; TGFb confirm: inconclusive; HepG2 tox-2: -15%; CCL64 TGFb inh: -3%; COP TGFb inh: 10%

How did C/C(=N\NC(=O)c1ccccc1-n1cccc1)c1ccccn1 do in these assays?
ATXN viability: 2.8µM*; HepG2 tox-1: -36%; TGFb inhibitor: 14µM*; TGFb confirm: 10µM*; HepG2 tox-2: inconclusive; CCL64 TGFb inh: inconclusive; COP TGFb inh: 21%

What do the screens show for `O=C(NCc1ccc2c(c1)OCO2)c1cc([N+](=O)[O-])ccc1N1CCCCC1`?
ATXN viability: inconclusive; ATXN2 expr inh: -17%; HepG2 tox-1: -1%; TGFb inhibitor: inconclusive; HTT cytoprotect: -21%[10 µM]; HTT aggregate: -25%; TGFb confirm: inconclusive; HepG2 tox-2: -5%; CCL64 TGFb inh: inconclusive; COP TGFb inh: 4%

What do the screens show for `CC(C)=CCC/C(C)=C/CNC(=O)C[C@H]1C[C@H](C(=O)N2CCOCC2)[C@@]2(C)c3[nH]c4ccc(Cl)cc4c3CCN2C1=O`?
ATXN viability: inactive; ATXN2 expr inh: 4%; HepG2 tox-1: 18µM*; TGFb inhibitor: 10µM*; TGFb confirm: 13µM*; HepG2 tox-2: inconclusive; CCL64 TGFb inh: 13µM*; COP TGFb inh: -20%

How did O=C(NC1=C(Nc2ccc(Cl)cc2)C(=O)c2ccccc2C1=O)c1ccccc1 do in these assays?
ATXN viability: inconclusive; ATXN2 expr inh: -10%; HepG2 tox-1: 28µM*; TGFb inhibitor: 8.9µM*; HTT cytoprotect: 7%[10 µM]; HTT aggregate: inconclusive; TGFb confirm: 15µM*; HepG2 tox-2: 21µM*; CCL64 TGFb inh: inconclusive; COP TGFb inh: -28%

How did Cc1ccc(C(=O)/C=C/c2ccc3c(c2)OCCO3)c(O)c1 do in these assays?
ATXN viability: inconclusive; ATXN2 expr inh: 64%; HepG2 tox-1: -1%; TGFb inhibitor: -27%; HTT cytoprotect: 3%[10 µM]; HTT aggregate: -7%[9.22 µM]

How did NC(=S)N/N=C\c1c(OCc2ccccc2Cl)ccc2ccccc12 do in these assays?
ATXN viability: inactive; ATXN2 expr inh: inconclusive; HepG2 tox-1: -5%; TGFb inhibitor: 6.3µM*; HTT cytoprotect: -41%; HTT aggregate: -6%; TGFb confirm: 5.8µM*; HepG2 tox-2: inconclusive; CCL64 TGFb inh: 8.2µM*; COP TGFb inh: 34%

Results for Cc1cc(-c2ccnc(-n3ncc(C(=O)NCCc4cccnc4)c3C)n2)c(C)s1 ?
ATXN viability: inactive

Results for CCC(=O)NC(c1ccc(OC)cc1)c1cc(Cl)c2cccnc2c1O (stereo unspecified) ?
ATXN viability: inactive; ATXN2 expr inh: inconclusive; HepG2 tox-1: -32%; TGFb inhibitor: 7.9µM*; HTT cytoprotect: -8%[10 µM]; HTT aggregate: -3%[9.22 µM]; TGFb confirm: -24%; HepG2 tox-2: inconclusive; CCL64 TGFb inh: 8.2µM*; COP TGFb inh: 21%

What do the screens show for `C[C@]12CCC(=O)C=C1[C@@H]1CC1[C@H]1[C@H]3[C@@H]4C[C@H]4[C@@]4(CCC(=O)O4)[C@@]3(C)CC[C@H]12` (stereo partly specified)?
ATXN2 expr inh: -17%

How did COc1ccc(-c2cc3nc[nH]c(=O)c3s2)cc1 do in these assays?
ATXN viability: inactive; ATXN2 expr inh: 12%; HepG2 tox-1: -24%; TGFb inhibitor: -9%; HTT cytoprotect: -85%; HTT aggregate: 8%

How did COC(=O)c1sc(NC(=O)c2ccc([N+](=O)[O-])o2)c(C#N)c1C do in these assays?
ATXN viability: inconclusive; HepG2 tox-1: -54%; TGFb inhibitor: 4.5µM*; HTT cytoprotect: 9%[10 µM]; HTT aggregate: 11%[9.22 µM]; TGFb confirm: 7.3µM*; HepG2 tox-2: 10µM*; CCL64 TGFb inh: 15µM*; COP TGFb inh: 41%

Screening data: PubChem BioAssay, National Center for Advancing Translational Sciences (NCATS)
